# Test results taken from PubChem BioAssay AID493036 (Sanford-Burnham Center for Chemical Genomics, 2011).
# Out of some 330,000 compounds screened, about 560 (0.17%) were called active. This is one part of a sample in which actives are shown more often than they occur.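 How the source made its calls: active means activation at or above 40% of the spot to cytoplasm intensity ratio, with at least 20 cells analyzed; inconclusive means wells under 20 cells, flagged as cytotoxic or low count; inactive means the rest.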
# Tests used:
# [1] = agonists of human NTR1, primary screen, imaging, U2OS cells, beta-arrestin-GFP, high content (AID 493036); conditions: NTR1-U2OS beta-arrestin-GFP spot imaging, agonist mode; measured here: cell count, cytotoxicity flag; at 20 µM;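 on activation: 0% = DMSO without peptide and 100% = 100 nM NTR1 peptide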
# [2] = molecular target: Neurotensin receptor type 1 (Homo sapiens) (UniProt P30989); test: as above; conditions: NTR1-U2OS beta-arrestin-GFP spot imaging, agonist mode; at 20 µM; stronger effect = higher value
# Sequence of Neurotensin receptor type 1 (Homo sapiens) (P30989 whole entry, looked up): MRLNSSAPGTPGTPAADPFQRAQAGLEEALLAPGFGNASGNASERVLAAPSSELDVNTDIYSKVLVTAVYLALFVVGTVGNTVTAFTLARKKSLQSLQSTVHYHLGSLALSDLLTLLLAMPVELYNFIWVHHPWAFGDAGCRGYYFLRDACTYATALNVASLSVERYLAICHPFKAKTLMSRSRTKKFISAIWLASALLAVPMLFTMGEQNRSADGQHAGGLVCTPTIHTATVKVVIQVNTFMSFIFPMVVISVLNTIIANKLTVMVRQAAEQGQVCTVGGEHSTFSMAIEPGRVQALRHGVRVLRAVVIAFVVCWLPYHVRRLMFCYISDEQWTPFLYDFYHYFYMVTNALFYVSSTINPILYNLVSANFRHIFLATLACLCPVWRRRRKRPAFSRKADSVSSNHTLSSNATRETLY
SMILES,cell count [1] [cells],activation [2]
COc1ccc(C(=O)C2CN(C)CC2C(=O)c2ccc(OC)cc2)cc1 (stereo not given),41,-0.1% (inactive)
O=C(CCCn1c(=O)[nH]c2cc(Cl)ccc2c1=O)N1CCC2(CC1)OCCO2,62,1.7% (inactive)
O=C1NC(=O)N(CCc2ccc(F)cc2)C(=O)/C1=C/C=C/c1ccccc1,50,41.5% (active)
COC(=O)C1=C(c2cc3ccccc3s2)C[C@@H]2CC[C@H]1N2C(=O)NCCO,97,0.3% (inactive)
O=C1NC(=O)N(Cc2ccco2)C(=O)/C1=C\c1ccc(-c2ccc(F)cc2)o1,62,23.3% (inactive)
COc1cccc(N2C(=O)NC(=O)/C(=C\c3ccc([N+](=O)[O-])s3)C2=O)c1,25,-0.6% (inactive)
O=C(O)COc1ccccc1/C=C1\C(=O)NC(=O)N(CCC2=CCCCC2)C1=O,52,0% (inactive)
O=C1NC(=O)N(c2ccccc2)C(=O)/C1=C/c1ccc([N+](=O)[O-])s1,47,-0.1% (inactive)
CC1CCCCN1Cc1cccnc1 (stereo not given),41,1.8% (inactive)
Cc1cccc(N2C(=O)NC(=O)/C(=C\c3cnn(-c4ccccc4)c3)C2=O)c1,57,45.7% (active)
